Screening data: PubChem, The Scripps Research Institute Molecular Screening Center
Sampled rows, rich in hits. Any-hit rate of the full collection: about 3.4%.
KLK7 zymogen act = activates the human kallikrein-7 zymogen | purified proKLK7, EDANS-DABCYL substrate fluorescence; 100% is mature enzyme control, 0% vehicle | P49862 | 370,000 compounds, 0.9% hits | activation, % at 7 µM;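 active = activation above the mean of all tested compounds plus 3 SD, computed per campaign excluding outliers beyond control limits, cut at about 13% in these data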
Target sequence (P49862 whole entry, looked up): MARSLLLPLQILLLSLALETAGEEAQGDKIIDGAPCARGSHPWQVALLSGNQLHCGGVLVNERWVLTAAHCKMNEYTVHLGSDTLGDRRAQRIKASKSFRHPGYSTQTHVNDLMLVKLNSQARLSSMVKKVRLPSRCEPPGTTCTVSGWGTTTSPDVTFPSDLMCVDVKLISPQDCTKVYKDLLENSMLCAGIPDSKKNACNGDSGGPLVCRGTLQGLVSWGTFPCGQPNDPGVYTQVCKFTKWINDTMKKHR
ADAM10 inh = inhibits human ADAM10; O14672; recombinant ADAM10, EDANS/DABCYL FRET peptide cleavage, 3 h; inhibition, % at 7 µM; 370,000 compounds, 0.62% hits; AID 720582;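 active = inhibition above a per-campaign cutoff equal to the mean of compounds falling between control-based bounds plus 3 SD, cut at about 20% in these data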;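 note: 0% = DMSO wells while the 100% control is not disclosed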
PLCg1 inh = blocks human PLC-gamma1 enzyme activity; inhibition, % at 12.2 µM; purified PLC-gamma1, fluorogenic substrate, fluorescence; P19174; 370,000 compounds, 0.84% hits; in the data active = inhibition above about 9.5%
HGIII-sPLA2 inh = Blocks human group III sPLA2 activity. QFRET BODIPY PC-A2 liposome hydrolysis, fluorescence. inhibition, % at 12.2 µM. 370,000 compounds, 0.56% hits. AID 743126;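 active = inhibition above mean plus 3 SD of compounds lying within the high and low control bounds, cut at about 19% in these data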;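 note: 0% = median of test compound wells and 100% = no enzyme DMSO wells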
ADAM17 inh = inhibits human ADAM17; recombinant ADAM17, EDANS/DABCYL FRET peptide cleavage; inhibition, % at 6.95 µM; 370,000 compounds, 0.83% hits;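 active = inhibition above the mean of compounds lying between control limits plus 3 SD, set per campaign, cut at about 8.5% in these data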;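 note: 0% = DMSO-only wells as the low control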
PLCb3 inh = blocks human PLC-beta3 enzyme activity; Q01970; Purified PLC-beta3, fluorogenic substrate, fluorescence; inhibition, % at 12.2 µM; 370,000 compounds, 0.18% hits; in the data active = inhibition above about 11%;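 note: 0% = median of compound wells on plate and 100% = full blocker control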
proKLK7 act conf = proKLK7 activation, confirmation; shares compounds with KLK7 zymogen act; purified proKLK7, EDANS-DABCYL substrate fluorescence; scaled: vehicle 0, mature enzyme 100; AID 686949; 3,200 compounds, 68% hits; activation, % at 7 µM;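 active = activation, as change over the incubation, above the mean of all tested compounds plus 3 SD, cut at about 13% in these data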
EDANS interfere = optically interferes with EDANS-DABCYL signal, flagging KLK7 hits; 3,200 compounds, 80% hits; shares compounds with KLK7 zymogen act; activation, % at 7 µM; AID 686952; EDANS-DABCYL substrate fluorescence interference, no enzyme, 4 h; solvent 0%, active enzyme control 100%;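 active = activation above the all-compound mean plus 3 SD, ignoring values outside control-based bounds, cut at about 4.8% in these data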;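 note: value is the 4 h activation minus the activation read at time zero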
K7 EDANS ctr = optically interferes with EDANS-DABCYL fluorescence, kallikrein-7 activator counter-screen. shares compounds with KLK7 zymogen act. EDANS-DABCYL peptide fluorescence interference, no enzyme. EC50, µM. 250 compounds, 20% hits. AID 720493;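 active = compounds that raise the fluorescence signal in this interference counterscreen, with EC50 at or below 10 µM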;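 note: intact quenched peptide substrate alone read at 355 nm excitation and 520 nm emission; signal is fluorescence gain from T0 to T4 after four hours at room temperature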
An asterisk follows results filed as active; i = inactive; nt = no result given.

SMILES	KLK7 zymogen act	ADAM10 inh	PLCg1 inh	HGIII-sPLA2 inh	ADAM17 inh	PLCb3 inh	proKLK7 act conf	EDANS interfere	others
O=C(Nc1cccc(NC(=O)c2ccc(-c3ccc(Br)cc3)o2)c1)c1ccco1	440*	-184	-24	-9	-68	-73	446*	213*
COC(=O)C1=C(C)N(C)C(=O)NC1c1c(O)ccc2ccccc12 (stereo not drawn)	0	-5	3	2	0	-6	nt	nt
Cc1cc2c(C)cc(=O)oc2c2c1NCCC2	68*	i	i	1	i	i	62*	63*
COC(=O)[C@]12C[C@H](CC(=O)NCCc3ccccc3OC)C(=O)N(Cc3ccc4c(c3)OCO4)C1=C[C@H](COCc1ccccc1)O[C@@H]2C	1	7	-1	-4	3	-2	nt	nt
CCN(CC)CCCNc1ccc2ncn3c4ccc(O)cc4c(=O)c1c23	71*	-25	i	-53	-8	i	9	28*
Cc1ccc(S(=O)(=O)N2CCOCC2)cc1NC(=O)COC(=O)COc1ccc(C#N)cc1	-1	0	1	4	0	2	nt	nt
O=C(CCN1C(=O)c2ccccc2S1(=O)=O)Nc1ccc(C(=O)O)cc1	0	-8	-1	5	-5	3	nt	nt
CCN1CCN(CCCNC(=O)c2cc3c(s2)-c2ccccc2OC3)CC1	37*	i	i	-4	i	i	73*	70*
CCOC(=O)C1CCN(C(=O)Nc2ccc3nccnc3c2)CC1	14*	i	i	-1	-234	i	71*	71*
O=C(/C=C/c1ccc(F)cc1)Nc1ccc2[nH]c(=O)[nH]c2c1	35*	-8	-8	-3	-4	-19	101*	93*
Cc1cc(=O)oc2c(CN3CC(C)OC(C)C3)c(O)c(Cl)cc12 (stereo not drawn)	149*	i	i	-2	i	i	67*	74*
O=C(N/N=C/c1ccncc1)c1cccc(S(=O)(=O)Nc2ccc(Cl)cc2)c1	1	-6	0	-19	-5	-7	nt	nt
CC(C)(C)c1ccc(NC(=O)N2CCN(c3ccc([N+](=O)[O-])cn3)CC2)cc1	1	-8	0	6	0	-11	nt	nt
Cc1ccc(-n2c(SCc3c(Cl)cccc3Cl)nnc2-c2ccco2)cc1	0	6	-2	-14	3	-4	nt	nt
COC(=O)c1cc(=O)c2c(ccc3oc(=O)ccc32)[nH]1	172*	i	-193	-6	-129	-248	220*	220*
COc1ccc(S(=O)(=O)N(C)C)cc1NCC(=O)Nc1ccc(Br)c(C)c1	0	14	-1	-16	3	-9	nt	nt
Cc1cc(C)c(C#N)c(SCC(=O)Nc2nonc2N)n1	40*	-152	-310	6	-56	-429	74*	72*
CCNC(=S)Nc1ccc2c(c1)c(=O)n(C)n2CC=C(C)C	46*	i	i	12	i	i	31*	33*
CS(=O)(=O)c1cccc(C(=O)NC(c2ccccc2)c2ccccc2)c1	1	-9	0	0	-5	-1	nt	nt
Cc1c(CCC(=O)O)c(=O)oc2cc(O)ccc12	40*	i	i	8	i	i	66*	79*
C[C@H]1[C@H](c2ccccc2)Oc2cccc(NCCc3ccccc3)c2S(=O)(=O)N1Cc1cccc(F)c1	0	-2	0	-1	-4	2	nt	nt
Cc1cccc2c1-c1sc(C(=O)NCCCN3CCCC(C)C3)cc1CO2 (stereo not drawn)	48*	i	i	-17	i	i	62*	70*
S=c1[nH]nc(-c2n[nH]c3c2CCC3)n1N=Cc1ccc(OCc2ccccc2)cc1	0	-7	-1	9	2	0	nt	nt
CC(C)CC(=O)Nc1ccc(-c2cn3cccnc3n2)cc1	70*	i	i	0	i	i	66*	68*
COc1ccccc1-c1coc2c(CN3CCCC(C)C3)c(O)ccc2c1=O (stereo not drawn)	40*	i	i	1	i	i	65*	62*
SMILES	KLK7 zymogen act	ADAM10 inh	PLCg1 inh	HGIII-sPLA2 inh	ADAM17 inh	PLCb3 inh	proKLK7 act conf	EDANS interfere	others
O=c1cc(CN2CCN(S(=O)(=O)c3ccc4c(c3)OCCO4)CC2)c2ccc(O)cc2o1	43*	i	i	-24	i	i	62*	67*
CCOC(=O)C(NC(=O)c1ccccc1)(Nc1cccc(C)n1)C(F)(F)F (stereo not drawn)	0	5	2	-4	0	1	nt	nt
CC1(c2nc3ccccc3[nH]2)c2ccccc2C(=O)N1Cc1ccccc1 (stereo not drawn)	0	-1	2	7	-6	-3	nt	nt
CCCCNC(=O)c1cc2c(=O)n3cccc(C)c3nc2n(Cc2ccncc2)c1=N	45*	i	-365	2	i	-473	0	-2
O=C(Nc1ccc2[nH]c(=O)[nH]c2c1)c1c(F)c(F)c(F)c(F)c1F	19*	-40	0	3	-16	2	29*	22*	K7 EDANS ctr=i
CCN(CC)C(=S)NC(=O)c1ccc(Cl)cc1Cl	0	-7	4	15	5	0	nt	nt
Cc1cc(=O)oc2c3c(cc(OCC(=O)N4CCC(C(=O)O)CC4)c12)OC(C)(C)CC3	48*	i	i	5	i	i	65*	61*
CN(C)/C=N/c1nc2nccc(-c3ccc(Cl)cc3)n2n1	18*	-254	-157	4	-69	-201	66*	69*
COc1ccc(C(C)=O)cc1COC(=O)c1ccc2c(c1)OCCO2	0	-4	3	0	-3	-8	nt	nt
N#Cc1cnn2c(-c3cccc(C(F)(F)F)c3)ccnc12	9	-381	-385	-4	-106	i	nt	nt
COc1cc(C=Nc2ccccc2C(=O)Nc2ccccc2)cc(OC)c1OC	19*	i	-364	0	-272	-474	18*	22*
CN1CCN(CCCNC(=O)c2ccc3c(c2)N(Cc2ccc(F)cc2)CCS3)CC1	76*	i	i	-16	i	i	-8	-15
CCOC(=O)N1CCC2(CC1)CC(=O)c1c(ccc3oc(C(=O)O)c(C)c13)O2	18*	i	-319	-1	-449	-371	46*	34*	K7 EDANS ctr=>70
O=C(O)CCCCCCNS(=O)(=O)c1ccccc1	0	-5	4	-3	-4	2	nt	nt
